The results in this text go back to paper PMC7862700, “An all-to-all approach to the identification of sequence-specific readers for epigenetic DNA modifications on cytosine”.

Common to all, as to experiment: DAPPL (digital affinity profiling via proximity ligation, sequencing); 10 mM Tris-HCl pH 7.5, 50 mM NaCl, 1 mM DTT, 4% glycerol, room temperature, 30 min; GST-TFs on glutathione beads, 16-mer random dsDNA library, 0.1% formaldehyde crosslink after washing; high values mean tight binding
Common to all, as to conditions: protein: recombinant; tags: N-terminal GST; dsDNA, one strand shown

One assay addresses T1, ERF (Homo sapiens, UniProt P50548 1-548).
T1 sequence: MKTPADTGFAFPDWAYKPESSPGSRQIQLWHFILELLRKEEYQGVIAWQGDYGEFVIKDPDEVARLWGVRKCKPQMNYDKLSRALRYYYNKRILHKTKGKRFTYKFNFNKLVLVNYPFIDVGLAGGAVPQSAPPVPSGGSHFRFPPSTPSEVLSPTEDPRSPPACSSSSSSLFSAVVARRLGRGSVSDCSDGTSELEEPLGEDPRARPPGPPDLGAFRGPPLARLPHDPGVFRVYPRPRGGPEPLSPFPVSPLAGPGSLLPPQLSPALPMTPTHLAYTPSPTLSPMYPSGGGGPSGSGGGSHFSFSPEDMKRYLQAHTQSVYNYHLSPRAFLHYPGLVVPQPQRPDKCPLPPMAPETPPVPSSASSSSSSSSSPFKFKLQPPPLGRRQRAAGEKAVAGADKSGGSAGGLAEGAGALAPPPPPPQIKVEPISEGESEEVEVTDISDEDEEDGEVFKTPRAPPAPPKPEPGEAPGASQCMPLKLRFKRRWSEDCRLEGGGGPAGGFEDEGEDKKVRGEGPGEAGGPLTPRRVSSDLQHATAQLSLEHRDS
In outline:
(§1)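 In yeast, human transcription factors were expressed with a GST fusion, then pulled down on glutathione beads and given DNA barcodes. Pooled with a tag-only sample, they were exposed to 200 nmole of a 16-mer random double-stranded DNA library (Tris/NaCl/DTT/glycerol buffer, room temperature, 30 min), washed, crosslinked with 0.1% formaldehyde, proximity-ligated using BsaI/T4 ligase for 1 h at 37 °C, PCR-amplified and read on an Illumina NextSeq500. Each hexamer's frequency of reads for a factor, divided by the matching frequency for the tag-only sample, gives the binding signal.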

The target of the next assay is T2, ETV3L (Homo sapiens, UniProt Q6ZN32 1-361).
T2 sequence: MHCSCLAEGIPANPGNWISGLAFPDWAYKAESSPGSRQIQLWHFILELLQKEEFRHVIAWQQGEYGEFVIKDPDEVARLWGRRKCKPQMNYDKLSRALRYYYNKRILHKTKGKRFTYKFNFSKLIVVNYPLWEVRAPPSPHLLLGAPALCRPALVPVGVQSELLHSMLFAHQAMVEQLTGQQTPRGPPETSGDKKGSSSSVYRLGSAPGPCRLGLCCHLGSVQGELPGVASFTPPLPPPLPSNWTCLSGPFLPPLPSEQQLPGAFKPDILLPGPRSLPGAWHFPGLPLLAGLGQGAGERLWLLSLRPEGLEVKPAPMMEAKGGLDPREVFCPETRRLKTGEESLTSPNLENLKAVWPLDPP
The method, boiled down:
as §1

A further assay has as its target T3, ETS2 (Homo sapiens, UniProt P15036 1-469).
T3 sequence: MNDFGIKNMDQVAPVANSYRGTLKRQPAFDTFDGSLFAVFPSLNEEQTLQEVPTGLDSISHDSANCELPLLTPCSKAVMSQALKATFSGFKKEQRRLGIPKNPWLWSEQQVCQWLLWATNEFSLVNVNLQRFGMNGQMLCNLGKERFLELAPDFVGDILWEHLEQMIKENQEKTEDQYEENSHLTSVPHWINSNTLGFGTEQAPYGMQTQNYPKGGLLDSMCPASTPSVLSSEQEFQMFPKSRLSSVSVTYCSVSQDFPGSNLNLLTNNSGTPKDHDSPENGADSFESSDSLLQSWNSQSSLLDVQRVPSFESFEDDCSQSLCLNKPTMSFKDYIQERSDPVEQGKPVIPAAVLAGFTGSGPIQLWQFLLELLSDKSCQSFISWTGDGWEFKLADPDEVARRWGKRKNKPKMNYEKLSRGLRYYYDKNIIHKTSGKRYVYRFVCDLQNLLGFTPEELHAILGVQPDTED
The method, boiled down: as §1

The target in another assay is T4, SPDEF (Homo sapiens, UniProt O95238 1-335).
T4 sequence: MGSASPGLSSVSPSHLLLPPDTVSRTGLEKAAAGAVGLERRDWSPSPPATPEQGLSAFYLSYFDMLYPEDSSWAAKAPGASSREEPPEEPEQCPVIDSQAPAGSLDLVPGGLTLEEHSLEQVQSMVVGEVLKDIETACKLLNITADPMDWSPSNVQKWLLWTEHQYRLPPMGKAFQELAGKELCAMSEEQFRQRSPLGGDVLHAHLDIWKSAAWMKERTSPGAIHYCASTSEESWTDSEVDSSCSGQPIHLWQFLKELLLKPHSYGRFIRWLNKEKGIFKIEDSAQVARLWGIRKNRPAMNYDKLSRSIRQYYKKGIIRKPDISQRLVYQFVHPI
The method, boiled down: as §1

The next assay addresses T5, ETV7 (Homo sapiens, UniProt Q9Y603 1-341).
T5 sequence: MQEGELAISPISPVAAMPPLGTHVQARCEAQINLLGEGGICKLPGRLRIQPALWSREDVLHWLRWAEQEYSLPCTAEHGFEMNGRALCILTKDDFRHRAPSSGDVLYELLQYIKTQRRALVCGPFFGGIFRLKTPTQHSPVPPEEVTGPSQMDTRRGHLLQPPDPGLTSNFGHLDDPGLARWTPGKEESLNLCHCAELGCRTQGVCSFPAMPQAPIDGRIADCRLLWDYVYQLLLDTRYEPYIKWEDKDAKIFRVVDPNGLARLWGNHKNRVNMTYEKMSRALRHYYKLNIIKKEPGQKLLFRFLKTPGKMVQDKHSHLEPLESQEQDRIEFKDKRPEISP
In outline:
as §1

A further assay has as its target T6, ELF5 (Homo sapiens, UniProt Q9UKW6-2 1-255).
T6 sequence: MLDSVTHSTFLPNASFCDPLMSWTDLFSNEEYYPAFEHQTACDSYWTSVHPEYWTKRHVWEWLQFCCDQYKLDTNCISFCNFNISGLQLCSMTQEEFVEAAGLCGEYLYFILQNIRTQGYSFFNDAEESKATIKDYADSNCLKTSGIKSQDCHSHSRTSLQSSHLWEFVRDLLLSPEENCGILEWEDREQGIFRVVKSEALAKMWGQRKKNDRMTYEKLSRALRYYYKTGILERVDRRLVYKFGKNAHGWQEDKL
The method, boiled down: as §1

A further assay deals with T7, ETV3 (Homo sapiens, UniProt P41162-2 1-143).
T7 sequence: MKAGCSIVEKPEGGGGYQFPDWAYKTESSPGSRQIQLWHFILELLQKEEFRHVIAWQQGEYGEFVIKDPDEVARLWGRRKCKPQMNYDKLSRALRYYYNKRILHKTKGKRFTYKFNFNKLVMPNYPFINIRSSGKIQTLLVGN
The method, boiled down:
as §1

In the next assay the target is ETV6 (Homo sapiens, UniProt P41212 1-452). The method, boiled down: as §1
Sequence of ETV6 (P41212 whole entry): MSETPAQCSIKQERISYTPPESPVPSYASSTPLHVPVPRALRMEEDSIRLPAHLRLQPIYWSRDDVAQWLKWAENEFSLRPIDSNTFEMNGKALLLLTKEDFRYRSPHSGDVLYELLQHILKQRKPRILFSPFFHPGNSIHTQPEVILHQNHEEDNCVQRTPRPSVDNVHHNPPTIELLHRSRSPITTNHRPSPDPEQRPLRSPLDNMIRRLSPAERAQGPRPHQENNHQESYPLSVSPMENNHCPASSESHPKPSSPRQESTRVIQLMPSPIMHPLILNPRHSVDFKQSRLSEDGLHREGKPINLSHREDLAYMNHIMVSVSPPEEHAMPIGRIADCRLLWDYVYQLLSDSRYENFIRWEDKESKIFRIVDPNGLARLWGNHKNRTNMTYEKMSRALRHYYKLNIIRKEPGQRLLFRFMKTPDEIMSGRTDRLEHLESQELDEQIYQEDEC

Consider GCCCCT, for which the binding signal is 1.27 fold enrichment (6-mer frequency, TF over GST control) with ERF; 1.3 fold enrichment (6-mer frequency, TF over GST control) in the assay with ETV3L; 1.27 fold enrichment (6-mer frequency, TF over GST control) with ETS2; 1.37 fold enrichment (6-mer frequency, TF over GST control) with SPDEF; 1.22 fold enrichment (6-mer frequency, TF over GST control) with ETV7; 1.2 fold enrichment (6-mer frequency, TF over GST control) in the assay with ELF5. In addition, the binding signal with ETV3 was 1.23 fold enrichment (6-mer frequency, TF over GST control); with ETV6, 1.23 fold enrichment (6-mer frequency, TF over GST control).
As to ATCTTT, the binding signal with ERF was 1.22 fold enrichment (6-mer frequency, TF over GST control); with ETV3L, 1.34 fold enrichment (6-mer frequency, TF over GST control); in the assay with ETS2, 1.18 fold enrichment (6-mer frequency, TF over GST control); with SPDEF it was 1.17 fold enrichment (6-mer frequency, TF over GST control); with ETV7 it was 1.13 fold enrichment (6-mer frequency, TF over GST control); with ELF5, 1.21 fold enrichment (6-mer frequency, TF over GST control). Moreover, the binding signal was 1.21 fold enrichment (6-mer frequency, TF over GST control) with ETV3 and 1.2 fold enrichment (6-mer frequency, TF over GST control) in the assay with ETV6.
On to CTTGTG, for which the binding signal is 1.59 fold enrichment (6-mer frequency, TF over GST control) in the assay with ERF; 1.4 fold enrichment (6-mer frequency, TF over GST control) with ETV3L; 1.5 fold enrichment (6-mer frequency, TF over GST control) with ETS2; 1.41 fold enrichment (6-mer frequency, TF over GST control) with SPDEF; 1.41 fold enrichment (6-mer frequency, TF over GST control) with ETV7; 1.44 fold enrichment (6-mer frequency, TF over GST control) with ELF5. Besides, the binding signal with ETV3 is 1.51 fold enrichment (6-mer frequency, TF over GST control); in the assay with ETV6, 1.22 fold enrichment (6-mer frequency, TF over GST control).
Consider CAAACC, for which the binding signal with ERF is 1.06 fold enrichment (6-mer frequency, TF over GST control); with ETV3L, 1.18 fold enrichment (6-mer frequency, TF over GST control); with ETS2, 1.09 fold enrichment (6-mer frequency, TF over GST control); with SPDEF, 1.11 fold enrichment (6-mer frequency, TF over GST control); with ETV7, 1.02 fold enrichment (6-mer frequency, TF over GST control); with ELF5, 1.02 fold enrichment (6-mer frequency, TF over GST control). Besides, the binding signal with ETV3 was 1.11 fold enrichment (6-mer frequency, TF over GST control); with ETV6, 1.1 fold enrichment (6-mer frequency, TF over GST control).
For the sequence CATTAC, the binding signal with ERF was 1.09 fold enrichment (6-mer frequency, TF over GST control); in the assay with ETV3L, 1.14 fold enrichment (6-mer frequency, TF over GST control); in the assay with ETS2 it was 1.23 fold enrichment (6-mer frequency, TF over GST control); in the assay with SPDEF it was 1.14 fold enrichment (6-mer frequency, TF over GST control); with ETV7, 1.03 fold enrichment (6-mer frequency, TF over GST control); with ELF5, 1.1 fold enrichment (6-mer frequency, TF over GST control). Besides, the binding signal is 1.13 fold enrichment (6-mer frequency, TF over GST control) with ETV3 and 1.11 fold enrichment (6-mer frequency, TF over GST control) with ETV6.
Regarding CCGGTT, the binding signal with ERF was 1.82 fold enrichment (6-mer frequency, TF over GST control); with ETV3L it was 1.94 fold enrichment (6-mer frequency, TF over GST control); in the assay with ETS2, 1.96 fold enrichment (6-mer frequency, TF over GST control); with SPDEF it was 2.99 fold enrichment (6-mer frequency, TF over GST control); with ETV7, 1.77 fold enrichment (6-mer frequency, TF over GST control); with ELF5 it was 2.37 fold enrichment (6-mer frequency, TF over GST control). For the same sequence, the binding signal with ETV3 was 2.05 fold enrichment (6-mer frequency, TF over GST control); with ETV6 it was 2.19 fold enrichment (6-mer frequency, TF over GST control).
Consider GGGCTC, for which the binding signal with ERF is 1.28 fold enrichment (6-mer frequency, TF over GST control); with ETV3L, 1.32 fold enrichment (6-mer frequency, TF over GST control); in the assay with ETS2, 1.14 fold enrichment (6-mer frequency, TF over GST control); in the assay with SPDEF it was 1.09 fold enrichment (6-mer frequency, TF over GST control); with ETV7, 1.18 fold enrichment (6-mer frequency, TF over GST control); in the assay with ELF5 it was 1.12 fold enrichment (6-mer frequency, TF over GST control). For the same sequence, the binding signal with ETV3 is 1.22 fold enrichment (6-mer frequency, TF over GST control); with ETV6, 1.19 fold enrichment (6-mer frequency, TF over GST control).
